PubChem BioAssay AID1345085 (National Center for Advancing Translational Sciences (NCATS), 2018)
Inconclusive results are not listed. Values without a mark were called inactive. Active and inactive are the calls of the source. Calls come from the whole dose curve; as a rule, active = well fitted cell-killing curve with a large enough effect; inconclusive = small, poorly fitted or top-dose-only effect, or effect the other way; inactive = no such curve, though single readings can be large or run the other way.

system: Es-2; assay: Confirmatory qHTS for gynecologic anti-cancer compounds from libraries of approved drugs and bioactive compounds; details: gynecologic cancer cell panel viability, ATPlite luminescence, 48 h; series mostly up to 57.6 µM; activity change, negative = viability loss: at the top concentration; note: nearly all actives have a fitted effect of over 55% in size
Description: National Center for Advancing Translational Sciences [NCATS] Assay Overview: Chemotherapeutic drug responses vary from cancer to cancer and from patient to patient. These variations could be caused by a number of factors including patient genomic background, tumor mutations, tumor heterogeneity, and aspects of drug treatment. Chemotherapeutic drug resistance is also a common issue and can lead to ineffective treatment and patient death. Here we have profiled the cell killing effects of thousands of compounds to characterize the responses in three gynecological cancers, identify cancer-selective compounds, and understand the diversity of responses to these compounds from pan-cancer suppressors to single cell line selective compounds. In this assay, we screened a 7,914 compound drug library that included approved drug and bioactive compounds in six ovarian, three cervical, and two placental cancer cell lines using the ATPlite assay for cell viability. ATPlite is a luminescence based assay reliant on the conversion of a luciferase substrate to light in the presence of ATP. As a cytotoxic compound will suppress growth and decrease the number of cells, the concentration of ATP will decrease, and less light signal will be detected in the well. Hits were selected from the primary screen for follow-up confirmation. For the confirmation screens, the ovarian cancer cell lines included CAOV-3, SK-OV-3, SW 626, ES-2, PA-1, and TOV-21G. The cervical cancer cell lines included HeLa, Ca Ski, and C-33 A. The placental cancer cell lines included JEG-3 and JAR. HEK 293T cells were used as the control cell line to determine the selectivity index. The ATPlite assay was used to determine the IC50 values.
Assay Protocol Summary: 1,000 cells in 4 uL of media were dispensed into white, solid bottom 1536-well plates using a Multidrop Combi (Thermo Scientific). The Assay plates were incubated for 16 hours at 37 C with 5% CO2 in assay plates, followed by the addition of 23 nL of DMSO or drug dissolved in DMSO. . Each compound was assayed in 11 concentrations (1:3 dilution) from 57.5 uM to 0.977 nM, using the automated Wako 1536 Pin Tool workstation and incubated at 37 C with 5% CO2 48 hours. 4 uL of ATPlite, the ATP monitoring reagent, was then added to the each well of the assay plates using the Multidrop Combi reagent dispenser followed by incubation for 15 minutes at room temperature. The resulting luminescence was measured using the ViewLux plate reader.
% is set by controls: 0 for no effect and ±100 for the full control effect; potency is the fitted concentration of half-maximal effect.

| SMILES | Potency | activity change, negative = viability loss [%] |
| --- | --- | --- |
| CNC1CCC(N(Cc2cccc(-c3ccncc3)c2)C(=O)c2sc3ccccc3c2Cl)CC1 (stereo not given) | 24.3 µM (active) |  |
| CN(C)CCC(CSc1ccccc1)Nc1ccc(S(=O)(=O)NC(=O)c2ccc(N3CCN(Cc4ccccc4-c4ccc(Cl)cc4)CC3)cc2)cc1[N+](=O)[O-] (stereo not given) | 4.85 µM (active) |  |
| CCCCc1nc2cc(/C=C/C(=O)NO)ccc2n1CCN(CC)CC | 1.09 µM (active) |  |
| CCOC(=O)C1=C(C)NC2=C(C(=O)CC(C)(C)C2)C1c1ccc(-c2ccccc2)cc1 (stereo not given) |  | -4.79 |
| CC(Oc1ccc2[nH]nc(/C=C/c3cnn(CCO)c3)c2c1)c1c(Cl)cncc1Cl (stereo not given) | 4.32 µM (active) |  |
| Cc1cnc(Nc2ccc(F)cc2Cl)nc1-c1c[nH]c(C(=O)NC(CO)c2cccc(Cl)c2)c1 (stereo not given) |  | -11.1 |
| CCc1c2c(nc3ccc(OC(=O)N4CCC(N5CCCCC5)CC4)cc13)-c1cc3c(c(=O)n1C2)COC(=O)[C@]3(O)CC | 12.2 µM (active) |  |
| Nc1ccn([C@@H]2O[C@H](CO)[C@@H](O)C2(F)F)c(=O)n1 | 0.0306 µM (active) |  |
| COc1cccc2c1C(=O)c1c(O)c3c(c(O)c1C2=O)C[C@@](O)(C(=O)CO)C[C@@H]3O[C@H]1C[C@H](N)[C@H](O)[C@H](C)O1 | 1.72 µM (active) |  |
| COc1cc2ncnc(Nc3ccc(F)c(Cl)c3)c2cc1OCCCN1CCOCC1 |  | -2.6 |
| CNc1nccc(-c2cccnc2Oc2cc(C(=O)Nc3cccc(C(F)(F)F)c3)ccc2C)n1 | 6.11 µM (active) |  |
| COc1ccc2cc3[n+](cc2c1OC)CCc1cc2c(cc1-3)OCO2 |  | -17.3 |
| Cc1csc(NC(=O)c2sc3nc4c(c(C(F)(F)F)c3c2N)CCC4)n1 | 2.17 µM (active) |  |
| Cn1cnc2c(F)c(Nc3ccc(Br)cc3Cl)c(C(=O)NOCCO)cc21 | 6.85 µM (active) |  |
| Cc1ccc(NC(=O)c2ccc(CN3CCN(C)CC3)cc2)cc1Nc1nccc(-c2cccnc2)n1 |  | 4.97 |
| CC1=C(/C=C/C(C)=C/C=C/C(C)=C/C(=O)Nc2ccc(O)cc2)C(C)(C)CCC1 | 27.3 µM (active) |  |
| CC(=O)O[C@H]1C(=O)[C@@]2(C)[C@H]([C@H](OC(=O)c3ccccc3)[C@]3(O)C[C@H](OC(=O)[C@H](O)[C@@H](NC(=O)c4ccccc4)c4ccccc4)C(C)=C1C3(C)C)[C@]1(OC(C)=O)CO[C@@H]1C[C@@H]2O | 0.0819 µM (active) |  |
| CCc1c2c(nc3ccc(O)cc13)-c1cc3c(c(=O)n1C2)COC(=O)[C@]3(O)CC | 0.0385 µM (active) |  |
| Cc1cnc(Nc2ccc(OCCN3CCCC3)cc2)nc1Nc1cccc(S(=O)(=O)NC(C)(C)C)c1 | 8.63 µM (active) |  |
| COCCOc1ccc2c(c1)ncn2-c1ccc2cccc(N3CCC(N)CC3)c2n1 | 6.11 µM (active) |  |

| SMILES | Potency | activity change, negative = viability loss [%] |
| --- | --- | --- |
| CC(C)n1nc(-c2cc3cc(O)ccc3[nH]2)c2c(N)ncnc21 | 4.85 µM (active) |  |
| CC(Oc1cc(-n2cnc3ccc(CN4CCN(C)CC4)cc32)sc1C(N)=O)c1ccccc1C(F)(F)F (stereo not given) | 3.43 µM (active) |  |
| Nc1ncn([C@@H]2O[C@H](CO)[C@@H](O)[C@H]2O)c(=O)n1 | 12.2 µM (active) |  |
| Fc1cc(-c2cccc3ncc(-c4cnn(C5CCNCC5)c4)nc23)cc(F)c1CN1CCOCC1 | 21.7 µM (active) |  |
| CN(C)/N=N/c1nc[nH]c1C(N)=O |  | -10.7 |
| CCC1C(=O)N(C)c2cnc(Nc3ccc(C(=O)NC4CCN(C)CC4)cc3OC)nc2N1C1CCCC1 (stereo not given) | 0.0611 µM (active) |  |
| CNC(=O)c1ccccc1Sc1ccc2c(/C=C/c3ccccn3)n[nH]c2c1 | 19.3 µM (active) |  |
| N#CC1(c2cccc(C(=O)Nc3cc(Oc4ccc5nc(NC(=O)C6CC6)sc5n4)ccc3F)c2Cl)CC1 | 5.44 µM (active) |  |
| O=C1c2c(O)ccc(O)c2C(=O)c2c(NCCNCCO)ccc(NCCNCCO)c21 | 0.968 µM (active) |  |
| CC[C@]1(O)C[C@H]2CN(CCc3c([nH]c4ccccc34)[C@@](C(=O)OC)(c3cc4c(cc3OC)N(C=O)[C@H]3[C@@](O)(C(=O)OC)[C@H](OC(C)=O)[C@]5(CC)C=CCN6CC[C@]43[C@@H]65)C2)C1 | 0.432 µM (active) |  |
| CN(C)C/C=C/C(=O)Nc1cc2c(Nc3ccc(F)c(Cl)c3)ncnc2cc1OC1CCOC1 (stereo not given) | 15.3 µM (active) |  |
| CC[C@@]1(O)C(=O)OCc2c1cc1n(c2=O)Cc2cc3c(CN(C)C)c(O)ccc3nc2-1 | 0.193 µM (active) |  |
| OCCNC1CCCc2c1[nH]c1ccc(-c3ccccc3)cc21 (stereo not given) | 19.3 µM (active) |  |
| CCCc1nn(C)c2c(=O)[nH]c(-c3cc(S(=O)(=O)N4CCN(C)CC4)ccc3OCC)nc12 |  | 8 |
| Cc1cc(CN2CCN(c3c(Br)cnc4nc(-c5ccc(N6CCN(C)CC6)cc5)[nH]c34)CC2)no1 | 7.69 µM (active) |  |
| NS(=O)(=O)OC[C@@H]1C[C@@H](n2ccc3c(N[C@H]4CCc5ccccc54)ncnc32)C[C@@H]1O | 1.72 µM (active) |  |
| NC(=O)Nc1cc(-c2cccc(F)c2)sc1C(=O)NC1CCCNC1 (stereo not given) | 0.344 µM (active) |  |
| Cc1nc(Nc2ncc(C(=O)Nc3c(C)cccc3Cl)s2)cc(N2CCN(CCO)CC2)n1 | 13.7 µM (active) |  |
| CCC1=CC2CN(C1)Cc1c([nH]c3ccccc13)[C@@](C(=O)OC)(c1cc3c(cc1OC)N(C)[C@H]1[C@@](O)(C(=O)OC)[C@H](OC(C)=O)[C@]4(CC)C=CCN5CC[C@]31[C@@H]54)C2 (stereo not given in full) | 0.376 µM (active) |  |
| CN(C[C@@H]1COCCO1)S(=O)(=O)Nc1ccc2ccc3ncc(-c4cnn(C)c4)cc3c(=O)c2c1 |  | 13.7 |
